From PubChem BioAssay
Hits are enriched below; roughly 11% of the tested compounds scored in any of these assays.
FLuc inh – inhibitors of firefly (Photinus pyralis) luciferase; 76,000 compounds, 2.5% hits; Potency, µM (doses to about 115 µM), actives largely listed as inhibitors; purified P. pyralis luciferase, luminescence, biochemical; further: on the % scale 0 is the no-effect control and ±100 the full control effect; nearly all actives have a fitted effect of over 65% in size
Target sequence (P08659 whole entry, looked up): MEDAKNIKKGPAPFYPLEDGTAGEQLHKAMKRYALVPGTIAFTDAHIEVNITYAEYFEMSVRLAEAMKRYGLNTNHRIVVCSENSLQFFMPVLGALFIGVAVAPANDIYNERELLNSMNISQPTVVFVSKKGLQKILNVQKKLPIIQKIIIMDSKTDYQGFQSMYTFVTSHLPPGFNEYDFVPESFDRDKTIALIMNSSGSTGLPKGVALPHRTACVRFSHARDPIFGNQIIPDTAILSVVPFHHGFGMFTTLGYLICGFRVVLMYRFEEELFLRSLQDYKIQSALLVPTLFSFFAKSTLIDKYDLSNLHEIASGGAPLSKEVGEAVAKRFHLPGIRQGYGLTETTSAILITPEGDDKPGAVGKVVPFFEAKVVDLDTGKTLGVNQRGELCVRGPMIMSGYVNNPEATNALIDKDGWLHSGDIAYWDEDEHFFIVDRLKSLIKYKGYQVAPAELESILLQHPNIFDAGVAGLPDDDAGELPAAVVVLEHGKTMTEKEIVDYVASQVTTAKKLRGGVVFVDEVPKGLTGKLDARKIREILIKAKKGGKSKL
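Inhibitors were tested against purified firefly luciferase in a biochemical, low-substrate format (both substrates at 10uM) and luminescence measured with a CCD imager.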
HEK293 tox – cytotoxic compounds in HEK 293 cells | 94,000 compounds, 6.6% hits | HEK 293 viability, ATP luminescence (CellTiter-Glo), 48-72 h | Potency, µM (doses to about 115 µM), without a hit: at the highest dose activity change, negative = cytotoxicity, hits mostly inhibitors | AID 1345083; further: on the % scale 0 is the no-effect control and ±100 the full control effect; nearly all actives have a fitted effect of over 60% in size
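Read-out: CellTiter-Glo ATP luminescence. Cells: HEK 293, 250 cells/well. Exposure: 48 or 72 hr, 37 degree Celsius.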
NIH3T3 tox – kills NIH 3T3 cells; NIH 3T3 viability, CellTiter-Glo ATP luminescence, 48-72 h; Potency, µM (top dose mostly 96.7 µM), for the others: at the top dose activity change, negative = cytotoxicity, most hits filed as inhibitors; 94,000 compounds, 4.3% hits; AID 1345082; further: on the % scale 0 is the no-effect control and ±100 the full control effect; nearly all actives have a fitted effect of over 55% in size
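Cytotoxicity was measured by CellTiter-Glo ATP luminescence after 48 or 72 h compound exposure at 37 °C. Mouse NIH 3T3 fibroblasts were seeded at 400 cells/well and dosed by 23 nL pin transfer.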
NPR1 antag – blocks ANP-stimulated signaling of human Npr1 receptor; Potency, µM (highest dose often 46.3 µM), without a hit: top-dose activity change, negative = inhibition, usual class: inhibitors; AID 1347048; P16066; HEK293 hNpr1 GloSensor cGMP, ANP-stimulated luminescence; 76,000 compounds, 1.6% hits; calls by dose curve; further: on the % scale 0 is the no-effect control and ±100 the full control effect; nearly all actives have a fitted effect of over 60% in size
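Compound pre-incubated 30 min at room temperature on GloSensor-loaded HEK293 cells stably carrying hNpr1 and the pGS-40F cGMP biosensor. Stimulation uses hNppA at 0.1 nM final; luminescence is taken at baseline and 20 min post-agonist.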
NPR1 antag cnf – hNpr1 antagonism, confirmation assay; Potency, µM (series often up to 57.6 µM), for inactives: at the highest dose activity change, negative = inhibition, usual class: inhibitors; shares compounds with NPR1 antag; HEK293 hNpr1 cGMP GloSensor luminescence, ANP-stimulated; 1,400 compounds, 76% hits; calls by dose curve; further: nearly all actives have a fitted effect of over 70% in size
NPR2 antag – antagonizes human Npr2, subtype selectivity check. shares compounds with NPR1 antag. HEK293 hNpr2 GloSensor cGMP luminescence, CNP-stimulated. Potency, µM (top dose mostly 57.6 µM), for inactives: top-dose activity change, negative = inhibition, usual class: inhibitors. 1,400 compounds, 67% hits. AID 1347046; calls by dose curve; further: nearly all actives have a fitted effect of over 70% in size
FLuc inh counter – inhibits firefly luciferase, false Npr1 antagonist flag. shares compounds with NPR1 antag. purified FLuc enzyme, luminescence, Km substrate. Potency, µM (highest dose often 57.6 µM), for inactives: top-dose activity change, negative = inhibition, most hits filed as inhibitors. 1,400 compounds, 0.7% hits; further: 0% is about no effect
GloSensor ctrl – counter-screen for Npr1 antagonists: GloSensor control cell line; Potency, µM (series often up to 57.6 µM), for the others: at the highest dose activity change, negative = inhibition, actives largely listed as inhibitors; shares compounds with NPR1 antag; 1,400 compounds, 69% hits; HEK293 GloSensor cGMP, SNP-stimulated, luminescence; calls by dose curve; further: on the % scale 0 is the no-effect control and ±100 the full control effect; nearly all actives have a fitted effect of over 70% in size
Active calls of the source: *; i = inactive; ? = inconclusive; / = no result given; [ ] = remark or other dose. Unless noted, the call rests on the fitted dose curve; in most records, active means well fitted curve in the direction sought with a large enough effect; inconclusive means small, poorly fitted or top-dose-only effect, or another doubt; inactive means no such curve, though single readings can be large; an effect the other way counts as inactive or inconclusive. Potency means the concentration at half of the fitted maximal effect.

SMILES	FLuc inh	HEK293 tox	NIH3T3 tox	NPR1 antag	NPR1 antag cnf	NPR2 antag	FLuc inh counter	GloSensor ctrl
CN1C[C@H](O)C[C@H]1c1nnc2n1CCN(C(=O)c1nccc3ccccc13)CC2	i	4%	-5%	1%	/	/	/	/
Cc1ccc(C(=O)NC2CCCN(Cc3cccc(-c4ccc(C)c(Cl)c4)c3)C2)cc1 (stereo not drawn)	/	i	0%	/	/	/	/	/
CCC1Oc2ccc(NC(=O)C3CCCC3)cc2CN(Cc2ccc(F)cc2)C1=O (stereo not drawn)	i	?	?	-22%	/	/	/	/
CSc1cccc(NC(=O)Cn2c(N3CCC(C)CC3)nc(C)cc2=O)c1	i	11µM*	11µM*	11µM*	12µM*	14µM*	0%	9.7µM*
O=C(O)Cn1ccc2cc(OCc3cccc(-c4ccccc4O)c3)cnc21	?	-3%[172 µM]	?	-6%[70.6 µM]	/	/	/	/
N#Cc1ccc(C(=O)NC2CCN(c3cc(-c4ccc(Cl)cc4)[nH]n3)CC2)cc1	i	?	-20%	?	?	?	-2%	?
Cc1nn2c(c1-c1ccccc1[S+](C)(=O)[O-])N(Cc1ccc(C(=O)O)s1)CCC2	i	?	13µM*	3.2µM*	9.9µM*	28µM*	3%[86.2 µM]	5µM*
Cc1nc(C)c(CC(=O)N2CCCC(C)(Cc3ccc4c(c3)OCO4)C2)s1 (stereo not drawn)	i	28µM*	-28%	14µM*	19µM*	22µM*	0%	17µM*
CC1(COc2cccnc2)COc2ccc(C(=O)NCc3ccc(F)cc3)cc2N1 (stereo not drawn)	i	56µM*	?	35µM*	31µM*	31µM*	2%[86.2 µM]	25µM*
CCN(CC)C(=O)c1csc(N2CCN(c3cccc(Cl)c3)CC2)n1	i	?	?	16µM*	24µM*	22µM*	5%	22µM*
Cc1nc(N2CCC(C(=O)NC3CCc4ccccc43)CC2)cc(C(F)(F)F)n1 (stereo not drawn)	i	?	?	?	22µM*	19µM*	1%	17µM*
COCCN1C(=O)c2cccn2CC1CNC(=O)c1cn[nH]c1-c1ccc(F)cc1 (stereo not drawn)	i	-7%	4%	0%	/	/	/	/
O=C(NC1CCCCCC1)c1csc(N2CCN(c3ccccc3)CC2)n1	i	?	?	?	24µM*	?	-15%	?
COc1ccc(C(=O)NC2CCCN(c3cc(-c4ccc(Cl)cc4)[nH]n3)C2)c(C)c1 (stereo not drawn)	i	-29%	-28%	?	?	?	-2%	?
OC(c1nc(Nc2ccc(N3CCOCC3)cc2)n[nH]1)C1CC1 (stereo not drawn)	i	?	?	-1%[70.6 µM]	/	/	/	/
COc1ccc(CCNC(=O)c2c(C)noc2-c2ccccc2OC)cc1OC	i	-10%	-24%	2%	/	/	/	/
CC(NC(=O)c1ccc2c(c1)OCO2)C(=O)N1CCN(c2ccccn2)CC1 (stereo not drawn)	i	-25%	?	5%	/	/	/	/
COc1ccc(C(=O)N2CCc3ccc(C(=O)Nc4ccc(OC)cc4C)cc32)cc1	i	?	-7%	-25%	/	/	/	/
O=C(c1ccncc1)N1CCC2(CC1)CC(N(C(=O)c1ccccc1)C1CC1)CCO2 (stereo not drawn)	i	-29%	-27%	-2%	/	/	/	/
CCCCCCN(CCC(=O)NCCc1ccccc1)C(=O)c1cc(C)oc1C	i	8.9µM*	?	16µM*	?	?	-21%	?
COc1cccc(CC(=O)N2CCCN(c3cc(-c4ccc(Br)cc4)[nH]n3)CC2)c1	i	45µM*	35µM*	11µM*	24µM*	24µM*	-1%	22µM*
COc1c[nH]c(CN2CCCC(Nc3ccc(C(C)C)cc3)C2)cc1=O (stereo not drawn)	i	?	?	?	22µM*	19µM*	-1%	22µM*
CC(C)c1noc(-c2cn(C3CCN(C(=O)c4ccc(Cl)s4)C3)nn2)n1 (stereo not drawn)	i	?	?	8.9µM*	12µM*	12µM*	-1%	14µM*
CC1(C)CN(C(=O)c2cn(CCN3CCNCC3)nn2)C[C@]1(C)O	i	-9%	-10%	-1%	/	/	/	/
COCCN1CCCC2(CCN(C(=O)c3cc(C)[nH]n3)C2)C1=O (stereo not drawn)	i	i	i	0%	/	/	/	/
SMILES	FLuc inh	HEK293 tox	NIH3T3 tox	NPR1 antag	NPR1 antag cnf	NPR2 antag	FLuc inh counter	GloSensor ctrl
O=C(NCc1ccc(F)cc1)c1ccc2nc(-c3ccncc3)oc2c1	/	?	-22%[138 µM]	/	/	/	/	/
COc1cc(NC(=O)Cn2c(N(C)Cc3ccccc3)nc(C)cc2=O)cc(OC)c1OC	i	?	?	7.1µM*	11µM*	14µM*	0%	11µM*
Clc1ccc(-c2nc(C3CC3)nc3c2CCN(Cc2ccccc2)CC3)cc1	i	-15%	-5%	8%	/	/	/	/
Cc1cccc(-n2nc(C)c(CCC(=O)NC3CC3)c2Oc2ccc(F)cc2F)c1	i	?	?	-4%	/	/	/	/
O=C(c1ccccc1F)N1CC(Oc2ccc3c(c2)OCO3)C1	/	?	-19%	/	/	/	/	/
CN(C)C(=O)C1CCN(C(=O)c2ccc(-c3cccs3)cc2)CC1	/	-6%[172 µM]	?	/	/	/	/	/
Cc1cc(C)cc(NC(=O)Cn2c(-c3cccc(Cl)c3)nc(C)c(CCO)c2=O)c1	i	?	-12%	5%	/	/	/	/
O=C(Nc1ccc(Oc2ccccc2)cc1)O[C@@H]1CO[C@H]2[C@@H]1OC[C@@H]2NC(=S)Nc1cccc2ccccc12	i	?	?	10µM*	5.4µM*	6.9µM*	-12%	6.1µM*
COc1ccc(F)cc1-c1ccc(C(=O)NCCCn2ccnc2C(C)C)cn1	i	?	?	-5%	/	/	/	/
